Experimental data reported in PubChem BioAssay AID1159580 (chemical genetic matrix, 2015).
Values joined by “and” are separate entries in the source; they are usually repeats but may differ in a detail not shown here. Identical values can stand only once. The whole screen tested about 5,500 compounds, of which about 2,000 (36%) were called active. About 18% were inconclusive and are not listed. Rule as the data show it: active = normalized growth mostly below about 0.91 (no sharp cut-off); inconclusive = no clear call, values can overlap the other calls; inactive = mostly above about 0.92. Some of the results follow.

Assay: chemical genetic growth profiling, strain panel (AID 1159580);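 also: tested at 20 µM; growth read once vehicle control cultures reached saturation at 30 °C; 1 = growth at the plate median or of vehicle wells; lower values mean less growth of the strain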
Conditions: S. cerevisiae deletion strains, growth OD

Measured: normalized growth

COC1=C(OC)C(=O)C(C/C=C(\C)CC/C=C(\C)CC/C=C(\C)CC/C=C(/C)CC/C=C(\C)CC/C=C(\C)CC/C=C(\C)CC/C=C(\C)CC/C=C(\C)CCC=C(C)C)=C(C)C1=O
inactive: locus YAL013W, strain DEP1, stronger effect = lower value 0.999 | locus YAL021C, strain ccr4, stronger effect = lower value 0.983 | locus YAL026C, strain drs2, stronger effect = lower value 0.97 | locus YAL030W, strain snc1, stronger effect = lower value 0.989 | locus YBL061C, strain skt5, stronger effect = lower value 0.996 | locus YBR009C, strain hhf1, stronger effect = lower value 1.01 | locus YBR021W, strain FUR4, stronger effect = lower value 1.07 | locus YBR023C, strain chs3, stronger effect = lower value 0.978 | locus YBR171W, strain sec66, stronger effect = lower value 0.973 | locus YBR229C, strain ROT2, stronger effect = lower value 0.959 | locus YBR231C, strain swc5, stronger effect = lower value 0.974 | locus YBR279W, strain paf1, stronger effect = lower value 0.989 | locus YCL011C, strain gbp2, stronger effect = lower value 0.96 | locus YCL016C, strain dcc1, stronger effect = lower value 0.994 | locus YCL029C, strain bik1, stronger effect = lower value 0.969 | locus YCL069W, strain vba3, stronger effect = lower value 0.972 | locus YCR088W, strain abp1, stronger effect = lower value 0.972 | locus YDL005C, strain med2, stronger effect = lower value 0.977 | locus YDL035C, strain GPR1, stronger effect = lower value 1.03 | locus YDL040C, strain nat1, stronger effect = lower value 0.983 | locus YDL074C, strain BRE1, stronger effect = lower value 1.11 | locus YDL101C, strain DUN1, stronger effect = lower value 0.982 | locus YDL134C, strain PPH21, stronger effect = lower value 1.01 | locus YDL185W, strain tfp1, stronger effect = lower value 0.991 | locus YDL192W, strain arf1, stronger effect = lower value 1.02 | locus YDR001C, strain nth1, stronger effect = lower value 0.989 | locus YDR069C, strain doa4, stronger effect = lower value 0.96 | locus YDR101C, strain arx1, stronger effect = lower value 1.02 | locus YDR137W, strain rgp1, stronger effect = lower value 0.983 | locus YDR159W, strain sac3, stronger effect = lower value 0.963 | locus YDR162C, strain NBP2, stronger effect = lower value 0.972 | locus YDR195W, strain ref2 0.963 | locus YDR297W, strain sur2, stronger effect = lower value 0.975 | locus YDR318W, strain mcm21, stronger effect = lower value 0.984 | locus YDR334W, strain swr1, stronger effect = lower value 0.969 | locus YDR335W, strain msn5, stronger effect = lower value 0.974 | locus YDR388W, stronger effect = lower value 1 | locus YDR392W, strain spt3, stronger effect = lower value 0.967 | locus YDR502C, strain sam2, stronger effect = lower value 0.989 | locus YEL003W, strain gim4, stronger effect = lower value 0.983 | locus YEL037C, strain rad23, stronger effect = lower value 0.981 | locus YEL061C, strain CIN8 (second series), stronger effect = lower value 0.941 | locus YEL061C, strain CIN8, stronger effect = lower value 1.01 | locus YER015W, strain faa2, stronger effect = lower value 0.979 | locus YER016W, strain bim1, stronger effect = lower value 0.978 | locus YER110C, stronger effect = lower value 0.983 | locus YER111C, strain swi4, stronger effect = lower value 0.958 | locus YER155C, strain BEM2 (second series), stronger effect = lower value 0.982 | locus YER155C, strain BEM2, stronger effect = lower value 1 | locus YER167W, strain BCK2, stronger effect = lower value 1 | locus YFR010W, strain ubp6, stronger effect = lower value 0.964 | locus YGL078C, strain dbp3, stronger effect = lower value 1.01 | locus YGL086W, strain mad1, stronger effect = lower value 1.04 | locus YGL167C, strain pmr1, stronger effect = lower value 0.981 | locus YGL173C, strain kem1, stronger effect = lower value 0.982 | locus YGL227W, strain vid30, stronger effect = lower value 0.96 | locus YGL240W, strain doc1, stronger effect = lower value 0.974 | locus YGL248W, strain PDE1, stronger effect = lower value 0.999 | locus YGL253W, strain hxk2, stronger effect = lower value 0.988 | locus YGR078C, strain PAC10, stronger effect = lower value 0.996 | locus YGR135W, strain pre9, stronger effect = lower value 1 | locus YGR252W, strain gcn5, stronger effect = lower value 1.02 | locus YHR013C, strain ard1, stronger effect = lower value 0.957 | locus YHR027C, strain rpn1, stronger effect = lower value 0.968 | locus YHR030C, strain SLT2, stronger effect = lower value 1.02 and 1.01 | locus YHR079C, strain IRE1 (second series), stronger effect = lower value 0.986 | locus YHR079C, strain IRE1, stronger effect = lower value 1.02 | locus YHR094C, strain hxt1, stronger effect = lower value 0.999 | locus YHR129C, strain ARP1, stronger effect = lower value 1.01 | locus YHR142W, strain chs7, stronger effect = lower value 0.972 | locus YHR200W, strain rpn10, stronger effect = lower value 0.976 | locus YIL066C, strain RNR3, stronger effect = lower value 1.01 | locus YIL073C, strain SPO22, stronger effect = lower value 1.03 | locus YIL125W, strain kgd1, stronger effect = lower value 0.998 | locus YIR030C, strain dcg1, stronger effect = lower value 0.995 | locus YJL092W, strain hpr5, stronger effect = lower value 0.958 | locus YJL095W, strain BCK1 (second series), stronger effect = lower value 0.973 | locus YJL095W, strain BCK1, stronger effect = lower value 1.01 and 0.989 | locus YJL115W, strain asf1, stronger effect = lower value 0.969 | locus YJL129C, strain trk1, stronger effect = lower value 0.979 | locus YJL134W, strain LCB3, stronger effect = lower value 0.991 | locus YJL154C, strain vps35, stronger effect = lower value 0.976 | locus YJL164C, strain tpk1, stronger effect = lower value 0.999 | locus YJL166W, strain qcr8, stronger effect = lower value 0.978 | locus YJL168C, strain set2, stronger effect = lower value 0.994 | locus YJL187C, strain SWE1 (second series), stronger effect = lower value 0.985 | locus YJL187C, strain SWE1, stronger effect = lower value 0.984
